Assay [1] can be described thus: APR_HepG2_CellCycleArrest_24hr: Apredica 24-hour HepG2 Assay for Cell Cycle Arrest (AID 2282905).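 Note: cell cycle arrest scored as ratio of 2N to 4N nuclear DNA content.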 Conditions: imaging, actives raise or lower the signal. The method in brief:
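Cell cycle arrest is scored from nuclear DNA content measured by high-content imaging of Hoechst 33342-stained HepG2 cells following 24-hour treatment at ten concentrations up to 200 uM, with DMSO as baseline.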

Assay [2] in a line: APR_HepG2_NuclearSize_24hr: Apredica 24-hour HepG2 Assay for Nuclear Size (AID 2282907). To be noted: high-content imaging, actives raise or lower the signal. The method in brief:
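Compounds in DMSO (final 0.5%) were added to human HepG2 hepatoma cells at ten concentrations up to 200 uM for 24 hr. Fixed nuclei were stained with Hoechst 33342, and nuclear diameter was quantified from automated images.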

The nature of assay [3]: APR_HepG2_CellLoss_24hr: Apredica 24-hour HepG2 Assay for Cell Loss (AID 2282908).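 For AC50: fit in both directions so a hit may be cell loss or gain.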 Conditions: high-content imaging. In a few lines: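 Cell number is quantified by fluorescence imaging of Hoechst 33342-stained nuclei following dosing at 0.39–200 uM in 0.5% DMSO. Curves are fitted in both directions from the DMSO baseline.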
Assay [4] is described as follows: APR_HepG2_MicrotubuleCSK_24hr: Apredica 24-hour HepG2 Assay for Microtubule CSK Stabilty (AID 2282909). Conditions: HepG2 microtubule cytoskeleton imaging, actives raise or lower the signal. In a few lines:
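Steps: dose HepG2 for 24 h (0.39–200 uM, 0.5% DMSO); fix 30 min in 3.7% formaldehyde at room temperature; permeabilize; stain alpha-tubulin 60 min; image microtubule cytoskeleton at 20x. Signal change fitted in both directions relative to DMSO.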

A short description of assay [5]: APR_HepG2_MitoticArrest_24hr: Apredica 24-hour HepG2 Assay for Mitotic Arrest (AID 2282910). To be noted: high-content imaging, actives raise or lower the signal. In a few lines:
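Compounds are dosed onto HepG2 cells across ten concentrations up to 200 uM for 24 hr. Cells are then fixed in 3.7% formaldehyde, permeabilised, and labelled for phospho-histone H3 and nuclei; images are scored by cell cycle analysis and fitted bidirectionally relative to DMSO.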

Assay [6] can be described thus: APR_HepG2_MitoMembPot_24hr: Apredica 24-hour HepG2 Assay for Mitochondrial Membrane Potential (AID 2282911). Conditions: imaging, actives raise or lower the signal. In a few lines: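 Human hepatoma HepG2 cultures received ten compound concentrations up to 200 uM for 24 hr. Membrane-potential dye signal, captured by automated fluorescence microscopy, was scored for gain or loss against DMSO controls.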

Assay [7] is described as follows: APR_HepG2_MitoMass_24hr: Apredica 24-hour HepG2 Assay for Mitochondrial Mass (AID 2282912). To be noted: high-content imaging, actives raise or lower the signal. The method in brief:
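The liver line HepG2 was dosed in duplicate across a 0.39–200 uM series, with final DMSO held at 0.5% v/v, and harvested at 24 hr. High-content imaging measured mitochondrial dye staining.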

Assay [8] in a line: APR_HepG2_p53Act_24hr: Apredica 24-hour HepG2 Assay for p53 Activation (AID 2282913).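 Note: p53 protein immunofluorescence averaged per cell in HepG2 with Hoechst nuclei.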 Conditions: high-content imaging, actives raise or lower the signal. In a few lines:
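Automated fluorescence imaging quantifies p53 immunostaining in HepG2 cells after a 24 hr exposure (0.39–200 uM, duplicate, 0.5% DMSO). Nuclei are located by Hoechst 33342 staining.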

Assay [9] is described as follows: APR_HepG2_CellCycleArrest_72hr: Apredica 72-hour HepG2 Assay for Cell Cycle Arrest (AID 2282914). To be noted: high-content imaging, actives raise or lower the signal. In a few lines: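 Cell cycle arrest in HepG2 was scored from nuclear DNA content after 72 hr compound treatment (0.39–200 uM). Activity, either gain or loss, was fitted against the DMSO baseline.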

Assay [10] can be described thus: APR_HepG2_CellLoss_72hr: Apredica 72-hour HepG2 Assay for Cell Loss (AID 2282915). To be noted: high-content imaging. The method in brief: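 Cell number comes from Hoechst 33342-labelled nuclei, imaged at 20x after 3.7% formaldehyde fixation. Dosing was 0.39–200 uM, ten concentrations in duplicate, 0.5% DMSO final, for 72 h. Bidirectional fit relative to DMSO baseline.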

A short description of assay [11]: APR_HepG2_P-H2AX_72hr: Apredica 72-hour HepG2 Assay for H2AX Phosphorylation (AID 2282916).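 Note: phospho-histone H2A.x immunostain intensity per cell marking DNA damage.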 To be noted: imaging, actives raise or lower the signal. In a few lines:
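Following 72 hr treatment with 0.39–200 uM compound, HepG2 cells were formaldehyde-fixed, permeabilized and stained for phospho-H2A.x; signal was measured by high-content imaging and fitted bidirectionally against DMSO controls.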

Assay [12] in a line: APR_HepG2_MitoMembPot_72hr: Apredica 72-hour HepG2 Assay for Mitochondrial Membrane Potential (AID 2282917). To be noted: imaging, actives raise or lower the signal. The method in brief: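 Membrane potential read by MitoTracker Red CMXRos (250 nM, 30 min, pre-fixation) fluorescence imaging of HepG2 after 72 hr exposure. Ten concentrations, 0.39–200 uM, duplicate wells, 0.5% DMSO; fitted in both directions against DMSO baseline.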

Assay [13] is described as follows: APR_HepG2_MitoticArrest_72hr: Apredica 72-hour HepG2 Assay for Mitotic Arrest (AID 2282918). To be noted: high-content imaging, actives raise or lower the signal. In a few lines: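 Mitotic arrest in HepG2 is scored from phospho-histone H3 staining after 72 hr dosing across 0.39–200 uM, with DMSO at 0.5% v/v. Nuclei are identified by Hoechst 33342 and fluorescence intensity is quantified per cell.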

Assay [14] can be described thus: APR_HepG2_MicrotubuleCSK_72hr: Apredica 72-hour HepG2 Assay for Microtubule CSK Stabilty (AID 2282919). To be noted: HepG2 microtubule cytoskeleton, high-content imaging, actives raise or lower the signal. The method in brief: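 Read-out is tubulin fluorescence intensity from high-content imaging of HepG2 cells, with nuclei identified by Hoechst 33342. Treatment lasts 72 h at 0.39–200 uM, and curves are fitted bidirectionally against the DMSO negative control.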

Assay [15] is described as follows: APR_HepG2_P-H2AX_24hr: Apredica 24-hour HepG2 Assay for H2AX Phosphorylation (AID 2282920). To be noted: high-content imaging, actives raise or lower the signal. The method in brief:
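Signal comes from a FITC-labeled secondary detecting phospho-histone H2A.x in fixed HepG2 cells, quantified by automated imaging at 20x. Dosing ran 24 hr across 0.39–200 uM with 0.5% v/v DMSO.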

Assay [16] in a line: APR_HepG2_StressKinase_24hr: Apredica 24-hour HepG2 Assay for Stress Kinase (AID 2282922). To be noted: HepG2 stress kinase (phospho-c-Jun) imaging, actives raise or lower the signal. In a few lines: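 HepG2, 24 hr dosing, 0.39–200 uM in duplicate, 0.5% DMSO; formaldehyde fix (3.7%), 0.5% Triton X-100; anti-phospho-c-Jun + Cy3 secondary, Hoechst counterstain; ArrayScan imaging; bidirectional curve fit vs DMSO baseline.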

The nature of assay [17]: APR_HepG2_p53Act_72hr: Apredica 72-hour HepG2 Assay for p53 Activation (AID 2282923).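 Note: average cellular p53 protein immunofluorescence intensity in HepG2 cells.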 Conditions: high-content imaging, actives raise or lower the signal. The method in brief:
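HepG2 monolayers receive test compounds in duplicate at ten concentrations (0.39 through 200 uM) for 72 hr. They are then formaldehyde-fixed, antibody-labelled for p53, Hoechst-stained and imaged, with activity fitted bidirectionally versus DMSO.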

The nature of assay [18]: APR_HepG2_MitoMass_72hr: Apredica 72-hour HepG2 Assay for Mitochondrial Mass (AID 2282924).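 Note: MitoTracker Red CMXRos stain intensity per cell imaged as mitochondrial mass.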 Conditions: high-content imaging, actives raise or lower the signal. In a few lines:
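HepG2, 72 hr cmpd, 10 conc 0.39–200 uM in dup, DMSO 0.5% v/v. MitoTracker Red CMXRos 250 nM 30 min pre-fix; formaldehyde 3.7% fix 30 min RT. HCS imaging, gain/loss fit vs DMSO.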

Assay [19] is described as follows: APR_HepG2_NuclearSize_72hr: Apredica 72-hour HepG2 Assay for Nuclear Size (AID 2282925). To be noted: high-content imaging, actives raise or lower the signal. In a few lines:
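HepG2; cpd 0.39–200 uM, 10 conc, duplicate; 72 h; DMSO 0.5% v/v; fix 3.7% formaldehyde 30 min RT; Triton permeabilization; Hoechst 2 ug/mL; HCS imaging 20x; nuclear diameter; gain/loss fit vs DMSO.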

A short description of assay [20]: APR_HepG2_StressKinase_72hr: Apredica 72-hour HepG2 Assay for Stress Kinase (AID 2282921). Conditions: HepG2 stress kinase (phospho-c-Jun) imaging, actives raise or lower the signal. In a few lines:
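Fluorescence intensity of Cy3-tagged anti-phospho-c-Jun antibody, quantified per cell from Hoechst-defined nuclei across six images per well, served as the read-out following 72 h exposure (0.39–200 uM, 0.5% v/v DMSO).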

Active and inactive are the calls of the source. Rule for the calls: active = hit-call score of the fitted dose curve at least 0.9, where 1 is the maximum; inactive = score below 0.9.

As a reminder, the AC50 is the midpoint of the concentration-response curve, whichever way the signal moves. For `CC(C)(C)c1cc(/C=C2\SC(N)=NC2=O)cc(C(C)(C)C)c1O`, the AC50 in [1] is 64.9 µM (active); in assay [3], 53.1 µM (active); in assay [4], 29.5 µM (active); in assay [5], 52.3 µM (active); in assay [7], 32.7 µM (active); in assay [8], 61.7 µM (active). In addition, the AC50 in assay [10] is 32.4 µM (active); in assay [11] it was 41.6 µM (active); in assay [13] it was 40.3 µM (active); in [14] it was 27.4 µM (active); in assay [15], 55.2 µM (active); in assay [16], 60 µM (active). The AC50 in assay [17] is 35.2 µM (active); in [18] it was 86.1 µM (active). Moreover, the compound was classed as inactive in [2], in assay [6], in assay [9], in [12] and in assay [19].

`CCCOC(=O)c1cc(O)c(O)c(O)c1`: the result in [1], in assay [2], in assay [3], in assay [4], in [5] and in [6] was inactive. The result in [7], in assay [11], in [12], in assay [13], in [14] and in [15] was inactive. For the same compound, the outcome in assay [16], in assay [18] and in [19] was inactive. For the same compound, the AC50 in assay [8] was 38.1 µM (active); in assay [9] it was 46.2 µM (active); in assay [10], 8.44 µM (active); in [17], 38.8 µM (active).

As for `CCCCCCCCCCCC[N+](C)(C)C`, the AC50 was 59 µM (active) in assay [1]; 75.6 µM (active) in assay [3]; 50.2 µM (active) in assay [5]; 180 µM (active) in assay [7]; 49.5 µM (active) in assay [8]; 41.7 µM (active) in assay [10]. Moreover, the concentration at half-maximal activity (AC50) was 75.4 µM (active) in [11]; 13.2 µM (active) in assay [13]; 50.4 µM (active) in assay [15]; 100 µM (active) in assay [20]; 20.5 µM (active) in assay [17]. The result in assay [2], in assay [4], in [6], in assay [9], in assay [12] and in [14] was inactive. Further, the compound was classed as inactive in [16], in [18] and in assay [19].

Turning to `Cc1cccc2ccccc12`, the call in assay [1], in assay [2], in assay [3], in assay [4], in assay [5] and in assay [6] was inactive. Further, the result in assay [7], in assay [8], in assay [9], in assay [10], in [11] and in assay [12] was inactive. The outcome in assay [13], in assay [14], in assay [15], in assay [20], in assay [16] and in assay [17] was inactive. Besides, the compound was classed as inactive in assay [18] and in assay [19].

For the compound `CCCCCCCCCC(=O)O`, the outcome in [1], in assay [2], in assay [3], in assay [4], in assay [5] and in assay [6] was inactive. Further, the outcome in assay [7], in assay [8], in [9], in assay [10], in assay [11] and in assay [12] was inactive. The outcome in assay [13], in assay [14], in [15], in assay [16], in assay [17] and in [18] was inactive. Also, the call in assay [19] was inactive.

In the case of `Cc1ccc(C(C)C)cc1`, the call in assay [1], in [2], in assay [3], in [4], in assay [5] and in assay [6] was inactive. The result in assay [7], in [8], in assay [9], in assay [10], in [11] and in assay [12] was inactive. The compound was classed as inactive in assay [13], in assay [14], in [15], in assay [16], in assay [17] and in assay [18]. Moreover, the outcome in assay [19] was inactive.

(Values after PubChem BioAssay (EPA / NIEHS).)
